PP1 inh – blocks human PP1-alpha phosphatase, a PP5 counter-screen; P62136; purified PP1alpha, OMFP fluorescence; inhibition, % at 6.7 µM; hit rate 0.9% among 320,000;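 active means inhibition above the mean inhibition of all tested compounds plus 3 SD, computed separately for each screening campaign, cut at about 15% in these data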
Target sequence (P62136 whole entry, looked up): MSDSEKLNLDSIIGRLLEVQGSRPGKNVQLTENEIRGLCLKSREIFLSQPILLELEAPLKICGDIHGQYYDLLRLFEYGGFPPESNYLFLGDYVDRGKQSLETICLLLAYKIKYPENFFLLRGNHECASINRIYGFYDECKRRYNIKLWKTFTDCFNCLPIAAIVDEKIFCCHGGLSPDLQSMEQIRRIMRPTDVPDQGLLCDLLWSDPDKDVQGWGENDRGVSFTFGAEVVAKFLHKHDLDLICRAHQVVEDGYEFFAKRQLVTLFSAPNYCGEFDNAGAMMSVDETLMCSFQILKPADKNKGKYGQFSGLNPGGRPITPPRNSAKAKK
ALR inh – human ALR oxidase inhibition via reduced H2O2; P55789; AID 485317; purified ALR, DTT oxidation, H2O2 HRP-luminol luminescence; hit rate 3.8% among 290,000; inhibition, % (no concentration beside the values);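 active means mean replicate inhibition above about 79%, with every replicate also reaching it, limit read from the data; inconclusive means only one of the two criteria met; inactive means mean below limit and not every replicate reaching it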
Target sequence (P55789 whole entry, looked up): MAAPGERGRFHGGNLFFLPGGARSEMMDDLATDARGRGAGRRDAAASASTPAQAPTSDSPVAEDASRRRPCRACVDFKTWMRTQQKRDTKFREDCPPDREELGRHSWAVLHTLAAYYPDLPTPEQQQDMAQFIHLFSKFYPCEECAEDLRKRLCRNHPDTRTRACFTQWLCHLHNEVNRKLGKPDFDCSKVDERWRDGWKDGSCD
Calb FLC – affects C. albicans growth with fluconazole | AID 1979 | C. albicans CaCi-2 (fluconazole-resistant clinical isolate) + fluconazole, Alamar Blue growth, 48 h | growth inhibition, % (test concentration not listed) | hit rate 0.57% among 300,000;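 active means growth inhibition above about 58% in most replicates, limit read from the data, passing the limit was not always enough; inconclusive means exactly half the replicates above a set limit; inactive means most replicates below a set limit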;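 further: all wells also contain fluconazole at 8 µg/ml as a sub-toxic cotreatment; 0% = median of DMSO wells and 100% = median of geldanamycin control wells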
PP5 primary – inhibitors of human protein phosphatase 5 (PP5); P53041; purified PP5c, OMFP substrate fluorescence; inhibition, % at 6.7 µM; hit rate 0.18% among 320,000; AID 1987;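 active means inhibition above the campaign's mean inhibition across all tested compounds plus 3 SD, cut at about 9.5% in these data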;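 further: 0% = DMSO only and 100% = 100 µM cantharidin control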
CSC inhib – blocks cancer stem cells; cancer stem cell-like cells viability, luminescence; hit rate 1.1% among 300,000; inhibition, % at 7.5 µM; AID 2717; in the data active means inhibition above about 75%; inconclusive means no clear call, values can overlap the other calls; tested in HMLE shEcad cells
An asterisk follows results filed as active; ? = inconclusive; . = no result shown. The list is not random: actives were taken first. Their share in the collection is about 5.4%.

SMILES	PP1 inh	ALR inh	Calb FLC	PP5 primary	CSC inhib
O=C(NCCc1c[nH]c2ccccc12)C1CCC(Cn2c(=S)[nH]c3ccccc3c2=O)CC1 (stereo not given)	1.3	-9.3	-9.9	1.2	76.4*
O=C1C2CC=C(Cl)CC2C(=O)N1c1ncn[nH]1 (stereo not given)	-3.0	-11.7	8.2	-1.6	-25.5
Cc1c(S(=O)(=O)N2CCN(C(=O)c3ccco3)CC2)c(=O)n(C)c(=O)n1C	1.7	-23.7	-0.3	-0.9	0.2
Cc1cc(C)nc(N2C(=O)CC(C(=O)O)NC2=NCCc2c[nH]c3ccccc23)n1 (stereo not given)	1.0	-13.1	-2.2	3.0	-8.6
Cc1cc(/C=C2\C(=N)N3N=CSC3=NC2=O)c(C)n1Cc1ccccc1	10.6	88.4*	-3.1	-0.1	24.4
O=C(COC(=O)/C=C/c1ccc(Br)o1)Nc1ccccc1F	1.5	14.7	9.3	-0.7	-12.9
Cc1nc(N2CCN(C)CC2)c2c(C)c(C(=O)Nc3ccc(F)cc3)sc2n1	-3.7	-14.1	-4.0	1.8	2.3
CCn1c(C)nc2cc(C(=O)NNC(=S)Nc3ccc(F)cc3)ccc21	-2.8	65.2	11.0	1.7	0.8
CCCc1cc(=O)[nH]c(SCC(=O)Nc2ccc3c(c2)CCC3)n1	-1.9	-2.4	49.3	-2.6	.
S=C(NCC1CCCO1)N1CCN(c2cccc(Cl)c2)CC1 (stereo not given)	2.3	3.0	13.7	0.4	-7.8
CCN(CC)CCC(=O)N1c2ccccc2Sc2ccc(Cl)cc21	-3.6	64.0	12.2	0.5	4.2
CCCc1ccc(OCC(O)CN2CCCC2)cc1 (stereo not given)	.	-1.8	-65.6	.	8.6
Cc1cc(NS(=O)(=O)c2ccc(NC(=O)CCCOc3ccccc3C)cc2)nc(C)n1	2.2	98.8*	1.1	0.1	-5.9
CC(=O)OCCCNc1cc(Sc2nc3ccccc3s2)c2nonc2c1[N+](=O)[O-]	0.6	-26.0	15.5	6.0	75.9*
Cc1cccc(N/N=C2/COC(C)(C)CC2=O)c1	-3.2	92.9*	-47.0	0.9	1.1
COc1cc(/C=C2\SC(=S)N(NC(=O)c3ccccc3O)C2=O)ccc1O	2.0	99.0*	11.9	3.0	2.1
O=C(/C(=N/N=C/c1ccc(O)c(O)c1)c1ccccc1)c1ccccc1	3.8	.	6.0	6.7	53.4
CCOC(=O)/C=C/C(=O)OCC(=O)Nc1ccc(C)cc1	3.5	11.3	-7.5	0.6	.
O=C(CSc1nc(NS(=O)(=O)c2ccccc2)cc(=O)[nH]1)Nc1ccc(F)cc1	9.1	98.4*	7.0	2.2	-5.5
COc1ccc(CNC(=O)CSc2nc3ccc(N)cc3s2)cc1	-1.9	98.3*	-81.2	1.1	5.9
CC(C)C[C@H](NC(=O)N1CCn2c1nc1ccccc12)C(=O)N1CCCCC1	-6.0	-0.5	-3.6	3.2	-9.8
CCOC(=O)CSc1cc(C)nc2ccc(OC)cc12	-3.6	98.1*	19.8	-0.6	1.7
COCCN(C(=O)CSc1nnc(-c2ccccc2F)n1C)c1c(N)n(Cc2ccccc2)c(=O)[nH]c1=O	0.1	.	-0.6	-0.7	.
O=C(Nc1nc2c(F)cc(F)cc2s1)c1ccc([N+](=O)[O-])o1	2.6	-11.2	6.6	2.7	96.5*
CCOc1cc(C(c2c(C)[nH][nH]c2=O)c2c(C)[nH][nH]c2=O)ccc1O	-4.9	95.5*	-24.8	-0.3	-6.7
SMILES	PP1 inh	ALR inh	Calb FLC	PP5 primary	CSC inhib
O=C(O)CCC(=O)N1CCN(c2nc(-c3ccccc3)c3cc(Br)ccc3n2)CC1	10.3	.	19.7	2.5	-11.6
CN(C(=O)COC(=O)C1CCN(S(=O)(=O)c2c(Cl)cccc2Cl)CC1)c1ccccc1	-4.1	-6.9	5.2	1.5	21.8
O=c1[nH]c2ccccc2cc1CN(Cc1ccco1)S(=O)(=O)c1ccc(F)cc1	0.0	1.4	2.6	0.3	-4.7
COc1ccc(NC2CCCN(C(=O)c3ccc4nccnc4c3)C2)cc1OC (stereo not given)	-2.9	95.6*	-2.4	-1.3	7.2
CCc1nc(NC(C)(C)C)c2cnn(-c3ccccc3)c2n1	2.6	-12.0	8.6	5.5	95.3*
O=C(NN=C1CCN(Cc2ccccc2)CC1)c1cccc(S(=O)(=O)Nc2ccccc2Cl)c1	0.5	3.1	12.5	-0.5	-2.8
CC(C)C(C(=O)NC(C)(C)C)N(CCN1CCOCC1)C(=O)CNS(=O)(=O)c1ccccc1 (stereo not given)	0.4	-5.4	31.6	0.0	5.9
Brc1ccc(-c2nnc3n2CCCCC3)cc1	-1.7	-3.2	-4.3	0.7	.
C/C(=N\NC(=O)c1ccc(Cl)cc1)c1ccc(Br)s1	1.0	32.4	24.2	-0.5	11.9
Cc1ccc(N2CCN(S(=O)(=O)c3cccs3)CC2C)cc1 (stereo not given)	7.1	99.4*	21.5	4.0	13.7
Cn1cnnc1SCC(=O)c1ccc(O)c(O)c1	-3.0	99.1*	4.0	-3.3	.
O=C(N[C@@H]1CCC(=O)N(CC[C@H](Sc2ccc(Br)cc2)c2ccccc2)CC1)OCc1ccccc1	15.6*	-4.5	.	2.8	34.0
COc1ccc(CCN2C(=O)CC(NCCc3ccc(S(N)(=O)=O)cc3)C2=O)cc1OC (stereo not given)	3.7	-6.3	27.1	1.4	0.5
C[C@@]12CCC=C[C@H]1[C@H](c1ccc(F)c(/C=C/c3ccccc3)c1)N(Cc1ccccc1)C2=O	8.0	.	-0.8	3.5	94.4*
CCC(C)NC(=O)CC(c1ccc(OC)cc1)n1cccc1 (stereo not given)	5.4	1.8	-35.1	-2.6	0.8
COc1ccc(-c2nc(CS(=O)CC(=O)NCc3ccc4c(c3)OCO4)c(C)o2)cc1OC (stereo not given)	-5.4	98.8*	-28.2	-0.5	-11.4
CCOc1ccc(N=C2SC(C(=O)Nc3ccccc3C#N)C(N)=C2C(=O)Nc2ccc(Cl)cc2)cc1 (stereo not given)	19.3*	-17.5	-8.4	3.9	16.4
O=[N+]([O-])c1cc(-c2ncccn2)c([N+](=O)[O-])s1	-2.6	98.1*	-16.7	3.1	?
O=C(Nc1ccc(F)cc1)N1CCOCC1	-5.2	-3.0	-4.6	1.8	7.8
NC(=O)c1nsc(C(=O)N(CC(=O)NCc2ccco2)c2ccccc2F)c1N	-0.1	8.7	-19.8	0.1	4.9
CCN(c1ccc(C(=O)CSc2nnc(C3CC3)n2C2CC2)cc1)S(C)(=O)=O	-3.5	96.2*	.	0.4	.
Cc1nn(CCC(=O)NNC(=S)Nc2ccc(F)cc2)c(C)c1Br	-1.4	15.6	1.7	1.5	-5.7
COc1ccc(CCNC(=O)COC(=O)/C=C/c2cccc(F)c2)cc1	.	9.3	.	.	4.3
COc1ccc(OC)c(CNc2ncc(-c3cccc([N+](=O)[O-])c3)n2C)c1	3.8	98.0*	4.0	3.2	-5.5
O=C(/C=C/c1ccc(O)cc1)c1c(O)cc(O)cc1O	-3.8	98.4*	6.6	3.7	-9.1
SMILES	PP1 inh	ALR inh	Calb FLC	PP5 primary	CSC inhib
CC(C(=O)NC1C=CS(=O)(=O)C1)N1C(=O)/C(=C/c2cccc(Cl)c2)SC1=S (stereo not given)	3.9	34.2	-0.8	1.8	10.1
CCOC(=O)C1=C(CS(=O)(=O)c2ccc(F)c(C)c2)NC(=O)NC1c1ccc(O)c(O)c1 (stereo not given)	2.8	98.4*	-11.5	2.1	-14.1
COc1cccc(N=Nc2c(N)[nH]n3c(=O)c4c(nc23)CCCC4)c1	16.6*	-13.9	-2.1	1.9	17.8
O=S(=O)(c1ccc(Cl)s1)N1CCNCC1	.	-6.8	.	.	-6.4
COc1ccc(NC(=O)CSc2nccn2C)cc1S(N)(=O)=O	-7.2	98.7*	3.6	1.0	-9.8
CC(C)CN(C(=O)/C=C/c1nc2ccccc2s1)C1CCS(=O)(=O)C1 (stereo not given)	0.7	6.4	13.6	0.5	-13.4
